Data: PubChem BioAssay (NCI)
Several values for one entry are separate records, joined by “and”; a condition that tells them apart may be missing. Identical values can stand only once. This is part of a sample that, as a whole, favours compounds with a hit. Of some 83,000 tested, about 20% had one in any assay.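 How to read the values: 0–100, growth inhibition (40 = 60% inhibited); 0, no net growth; -100 to 0, cell death (-40 = 40% of starting cells died; -100 = all dead).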 A number with no mark means an inactive call. Activity calls are given as the source filed them.

Each molecule was assayed on UACC-62 melanoma (assay: NCI-60 one-dose screen, 48 h (100 = growth as untreated, 0 = no growth, -100 = all killed)). Settings: 10 µM.
Procedure: Growth inhibition of the UACC-62 human tumor cell line is measured as a screen for anti-cancer activity. Cells are grown in 96 well plates and exposed to the test compound for 48 hours. Compounds are tested at a single concentration, which is 10^-5 M for most compounds. The reported endpoint is percent growth (GI% or GIPRCNT), where numbers from 0 - 100% represent growth inhibition, and numbers from -100% - 0 represent cell death. For example, a value of 40 represents 60% growth inhibition. A value of 0 means no net growth occurred over the course of the experiment. A value of -40 indicates 40% of cells at the beginning of the experiment died by the end of the experiment. A value of -100 means all cells are dead at the end of the experiment.
NCI-60 Human Tumor Cell Lines Screen was performed using the standard one-dose NCI protocol, which is described in more detail at https://dtp.cancer.gov/discovery_development/nci-60/default.htm.
Compounds with GIPRCNT values below 10 were considered active. Activity score was based on GIPRCNT using the following formula: […]
Score is 0 for GIPRCNT values of 100 or above, 50 for GIPRCNT values of 0, and 100 for GIPRCNT values of -100.

In order of rising growth:
1. C=C1CC/C=C(\C)C(=O)C[C@@H]2[C@@H]1CC2(C)C  101%
2. CC(=O)OCC1=CC2OC(=O)C3=COC(OC4OC(CO)C(O)C(O)C4O)C1C32 (stereo not given)  102%

Same assay, conditions: 10 µM unless noted

In order of rising growth:
1. COc1cc(C2c3cc4c(cc3C3OC(=O)C2C3CO)OCO4)cc(OC)c1OC (stereo not given)  29.7%
2. O=C(N/N=C\c1cc(Br)cc(Br)c1O)N/N=C/c1cc(Br)cc(Br)c1O  39%
3. C/C(=N\O)C1(O)CCCCC1  59.2%
4. CN(C)c1ccc2oc(=O)c3ccccc3c2c1  68.8%
5. COc1ccc(Oc2c(I)cc(CC(NC(C)=O)C(=O)O)cc2I)cc1 (stereo not given)  73.5%
6. c1c(-c2cc(C3CC3)[nH]n2)n[nH]c1C1CC1  87.2%
7. C#Cc1cccc(NC(=O)c2ccc(Cl)cc2Cl)c1  87.9%
8. COC(=O)c1[nH]c(=O)c(C#N)c(C(=O)OC)c1C(=O)c1ccccc1  88.6%
9. Brc1cnc2ccccc2c1  93.4%
10. C[C@]12CC[C@@H]3c4ccc(OCC(=O)O)cc4CC[C@H]3[C@@H]1CCC2=O  96.5%
11. Cc1cccc(C(=O)N(C(C)C)C(C)C)c1  96.5%
12. CC1NC(=O)NC1CCCCCC(=O)O (stereo not given)  96.7%
13. CN(c1ccccc1)c1ncnc2c1ncn2C  96.8%
14. O=[N+]([O-])c1ccc(O)c(S(=O)(=O)O)c1  97.5%
15. CC1=CC(C)(C)NC(=S)N1c1ccc(S(=O)(=O)O)c2cccc(S(=O)(=O)O)c12  97.5%
16. Cc1cc2ccccc2c(O)c1C#N  97.7%
17. COc1ccccc1N1CCN(C(=S)Nc2ccccc2)CC1  98.2%
18. CC12CC3CC1C(C(=O)O2)C3C(=O)O (stereo not given)  98.3%
19. C=CCNC(=O)c1ccc(OC)cc1  99.1%
20. CCOC(=O)c1ccc(NC(=S)P(=O)(c2ccccc2)c2ccccc2)cc1  99.4%
21. Cc1cc2nc(CO)[nH]c2cc1C  99.7%
22. COc1ccccc1N=Nc1c(O)ccc2cc(S(=O)(=O)O)ccc12  100%
23. COC(=O)/C=C/C(=O)NC(N)=O  101%
24. Cc1ccc(C(=O)c2ccccc2)c(C)c1  102%
25. C=CC(=O)OCCCCCCCC  102%
26. COc1cc2cc(OC(C)=O)c3cc4c(cc3c2c(OC)c1OC)OCO4  103%
27. CCOC(=O)CNN  103%
28. S=c1sc2ccccc2n1CN1CCCCC1  104%
29. CN(C)c1nc2c([nH]1)c(=O)n(C)c(=O)n2C  105%
30. O=C1Cc2ccccc2C(=O)O1  106%
31. O=C(CN1CCNCC1)N1CCOCC1  106%
32. CCNc1nc2c(cnn2C)c(=O)[nH]1  107%
33. CCC(O)CC(CC)CO (stereo not given)  112%

`COc1ccc2c(NCCCCCCCCNc3c4ccccc4nc4cc(OC)ccc34)c3ccccc3nc2c1` was tested, and the growth was -100% (active).
With `CC(C)NC(=O)OCc1c(COC(=O)NC(C)C)c(-c2ccc(Cl)c(Cl)c2)n2c1SCC2` the growth was -19.3% (active).
With `Oc1ccc(Cc2ccccc2)c2cccnc12` the growth was -14% (active).

Same assay, conditions: 100 µM

In the case of `CC(=O)OCC1=CC2OC(=O)C3=COC(OC4OC(CO)C(O)C(O)C4O)C1C32` (stereo not given), the growth was 77.3% and 98.7%.
`C=C1CC/C=C(\C)C(=O)C[C@@H]2[C@@H]1CC2(C)C` was tested, and the growth was -99.1% (active).
